Laboratory results as given in PubChem BioAssay AID1851 (National Center for Advancing Translational Sciences (NCATS), 2009).
The whole screen tested about 16,000 compounds, of which about 2,600 (16%) were called active. Another 20% or so got no clear call; they are omitted. Calls come from the whole dose curve; as a rule, active = well fitted curve in the direction sought with a large enough effect; inconclusive = small, poorly fitted or top-dose-only effect, or effect the other way; inactive = no such curve, though single readings can be large or run the other way. The list is a sample of the results.

biological target: Cytochrome P450 2D6 (Homo sapiens) (UniProt P10635); experiment: Cytochrome panel assay with activity outcomes; details: recombinant CYP, pro-luciferin dealkylation, luminescence, p450-cyp2d6; series mostly up to 57.1 µM
% is set by controls: 0 for no effect and ±100 for the full control effect.

Chain of Cytochrome P450 2D6 (Homo sapiens) (P10635 whole entry, looked up): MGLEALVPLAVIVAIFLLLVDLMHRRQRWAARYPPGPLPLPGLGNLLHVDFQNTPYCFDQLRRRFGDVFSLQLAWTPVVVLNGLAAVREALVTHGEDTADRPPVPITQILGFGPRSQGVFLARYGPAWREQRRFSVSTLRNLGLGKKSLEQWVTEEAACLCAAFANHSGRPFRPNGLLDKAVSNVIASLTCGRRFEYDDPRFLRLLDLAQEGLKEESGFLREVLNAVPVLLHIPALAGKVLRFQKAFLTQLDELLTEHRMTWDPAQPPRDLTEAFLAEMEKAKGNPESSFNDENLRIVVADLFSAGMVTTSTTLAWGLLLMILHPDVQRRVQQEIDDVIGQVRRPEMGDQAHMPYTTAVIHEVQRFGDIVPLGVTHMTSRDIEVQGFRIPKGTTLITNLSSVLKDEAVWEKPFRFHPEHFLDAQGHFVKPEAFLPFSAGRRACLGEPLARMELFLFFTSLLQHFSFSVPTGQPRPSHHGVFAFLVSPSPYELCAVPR

AC50, inactive:
CN(C)CCCNC(=O)CCc1nc2ccccc2c(=O)[nH]1
Fc1ccc(N2CCN(c3ccc4c(C(F)(F)F)cc(C(F)(F)F)nc4n3)CC2)cc1
O=C(N/N=C/c1ccc2c(c1)OCO2)/C(=C/c1ccc2c(c1)OCO2)NC(=O)c1ccccc1
CCCCSc1nnc(-c2ccc(C)cc2)n1C
N#Cc1cccc(NC(=O)N2CCCC3(CCN(C(=O)c4csnn4)CC3)C2)c1
CCCCC(=O)Nc1nnc(SCC(=O)NC2CCCC2)s1
CCCCOC(=O)c1ccc(NC(=S)NC(=O)c2c(Cl)cnn2C)cc1
Cc1ccc(NC(=O)CN2C(=O)N/C(=C/c3ccc(C)o3)C2=O)cc1
Cc1cc(NC(=O)c2ccc(S(=O)(=O)N(C)C)cc2)n(-c2ccccn2)n1
O=C(CNC(=O)c1ccco1)OCc1c(F)cccc1Cl
CCOC(=O)c1nc2sc(C)c(C)c2c(=O)[nH]1
Cc1cccc(NC(=S)NNC(=O)CCn2cc(C)cn2)c1
Cc1c(C)c2c(c(C)c1O)CC[C@@](C)(C(=O)O)O2
Nc1cc(Cl)ccc1Oc1ccccc1
Cc1cc(C(=O)OCC(=O)NCCCN2CCCC2=O)c2ccccc2n1
CCCC(=O)Nc1nnc(SCC(=O)NCc2cccs2)s1
O=C(O)Cc1cc(I)c(Oc2ccc(O)c(I)c2)c(I)c1
N#Cc1c(-c2ccccc2)nc2n(c1=O)CCS2
COC(=O)[C@@H]1C[C@H]1[C@@H](NC(=O)c1cc(C)on1)c1ccccc1
Nc1nc(Br)c2c(F)cccc2c1-c1ccc(F)cc1
CCNS(=O)(=O)c1ccc(NS(C)(=O)=O)cc1
COc1ccc(C(=O)COC(=O)c2ccc(NC(=O)c3ccccc3)cc2)cc1
CC(=O)N(CC(=O)O)c1ccccc1C(=O)O
CCn1nc2cc(C(=O)NCC34CC5CC(CC(C5)C3)C4)ccc2c1OC
Cc1nn2c3c(cnc2c1-c1ccccc1)C(=O)CC(c1ccccc1)C3 (stereo not given)
CCn1c(C)cc(/C=C2\SC(=O)N(CC(=O)Nc3ccc(C)c(C)c3)C2=O)c1C
N#Cc1ccccc1Sc1ccccc1N
COc1cc(N2CCOCC2)ncn1
COc1ccc(Nc2cc(C(=O)NCCCN3CCN(C)CC3)c3ccccc3n2)cc1
Cn1cccc1C(=O)N1CCC[C@@]2(CCN(c3ccccc3)C2)C1
CSc1ccccc1N1CCN(C(=O)Nc2ccc3c(c2)NC(=O)CO3)CC1
O=C(c1cc(C(F)(F)F)cc(C(F)(F)F)c1)N1CCC2(CCN(Cc3ccccc3)CC2)CC1
C=CCC(C(=O)OC)(C(=O)OC)c1ccc([N+](=O)[O-])cn1
Cc1ccc(C(=O)N/N=C/c2cc(C)n(-c3ccc(Br)cc3)c2C)cc1[N+](=O)[O-]
O=C(CSC1=NCCS1)N1CCN(c2ccc(Cl)cc2)CC1
Cc1ccc2c(c1)N(CCC(=O)NCCN1CCOCC1)C(=O)CO2
O=C(NCC1CCC(C(=O)O)CC1)OCc1ccccc1 (stereo not given)
Cc1ccc(N2CC(C(=O)Nc3cc(C)on3)CC2=O)cc1 (stereo not given)
O=C(Oc1ccccc1)N1CCC2(CC1)CCN(c1ccccn1)CC2
Cc1cc(C)cc(-n2nnnc2SCC(=O)Nc2nc(-c3ccc(F)cc3)cs2)c1
O=C1C2C3c4ccccc4C(c4ccccc43)C2C(=O)N1c1nc(-c2ccccc2)cs1 (stereo not given)
O=C(NCCc1ccccn1)c1cc(C(=O)C2CCCCC2)c[nH]1
COC(=O)N1CCC2(CC1)CCN(c1cccc(-c3ccccc3)c1)CC2
Cc1ccc(CNC(=O)C2(NC(=O)Nc3ccc(C)cc3)CCCCC2)cc1
COc1ccc(C(=O)N2CCC3(CCN(Cc4cc(C(F)(F)F)cc(C(F)(F)F)c4)CC3)CC2)cc1
CC12CCC(C(=O)Nc3ncc([N+](=O)[O-])s3)(OC1=O)C2(C)C (stereo not given)
CC(C)C(NS(=O)(=O)c1cccc2nsnc12)C(=O)N1CCc2ccccc2C1 (stereo not given)
O=C(c1ccncc1)N1CCC2(CCCN(Cc3ccccc3)C2)CC1
CN(C)c1nc(C#N)nc(N2CCOCC2)n1
CC(C)n1c(=O)c2c(O)cc(=O)oc2c2ccccc21
CCOC(=O)c1c(N2C(=O)Nc3cc(Cl)c(Cl)cc3N2O)sc2c1CCCCC2
CSc1nc(C)c2c(n1)N(c1ccc(C(C)C)cc1)CC2
CC(=O)Nc1ccc(NCN2C(=O)C3C4CCC(C4)C3C2=O)cc1 (stereo not given)
COc1cccc(OC)c1/C(O)=C(\C#N)c1nc2ccccc2[nH]1
CCOC(=O)c1cncc(C(=O)O)c1
CCC(C)(C)n1nnnc1C(C(C)C)N(CCCO)Cc1cc2cc(C)ccc2[nH]c1=O (stereo not given)
Cc1c(C(=O)NN2CCN(C)CC2)cccc1[N+](=O)[O-]

AC50, active:
CSc1ccc(CNc2ccc(C)c(C)c2)cc1 11.2 µM
COc1cccc(-c2nccc(NCc3ccccc3OC)n2)c1 0.398 µM
COc1ccc2[nH]cc(CCNc3cc(-c4ccoc4)ncn3)c2c1 12.6 µM
S=C(S)NCCCn1ccnc1 0.794 µM
CCOc1c(Cl)cc(C(=O)Nc2ccccc2-c2ccccc2)cc1Cl 0.0126 µM
CCC(=O)c1ccc(OCC(O)CN(CCc2ccccc2)Cc2ccccc2)cc1 (stereo not given) 1 µM
COc1cccc(C2=NOC(C(=O)Nc3cccnc3)C2)c1 (stereo not given) 11.2 µM
Cc1ccc(CSC(N)=Nc2ccccc2)cc1C 0.794 µM
C1COC(NC(C2CC2)C2CC2)=N1 0.398 µM
O=C(CSc1nnnn1-c1ccccc1)NCc1cccs1 2.51 µM
O=C1CSC(c2ccccc2F)N1c1cc(Cl)ccc1O (stereo not given) 31.6 µM
Cc1ccc(C(N)=Nc2ccccc2)cc1 3.16 µM
COc1ccccc1-c1cncnc1NCc1ccccc1 15.8 µM
CNc1nc(-c2ccccc2CN(C)C)nc2ccccc12 3.98 µM
CN1CCC(=C2c3ccccc3Sc3ccccc32)CC1 3.98 µM
COc1ccc(CNc2ncncc2-c2ccc3c(c2)OCO3)c(OC)c1 0.794 µM
CCOC(=O)C1(S(=O)(=O)c2ccc(Cl)cc2)CCN(Cc2ccc(Cl)cc2)CC1 3.55 µM
O=C(COC(=O)c1cccnc1Nc1cccc(C(F)(F)F)c1)NCc1ccc2c(c1)OCO2 1.12 µM
CCN(CC)CCN1c2ccccc2Sc2ccc3ccccc3c21 0.631 µM
CN1CCc2cc(Cl)c(O)cc2[C@H](c2ccccc2)C1 0.631 µM

activity, negative = inhibition, inactive:
Cc1c(C(=O)O)nc(/C=C\C(=O)O)[nH]c1=O 6.81% [at 11.4 µM]
O=C(O)CNC(=O)c1ccccc1O 7.44% [at 11.4 µM]
Cn1c(=O)n2n(c1=O)[C@H]1[C@H](O)[C@H]3O[C@@H]3/C(=N/OC[C@@H](O)COCc3ccco3)[C@@H]1CC2 15.6% [at 11.4 µM]
[O-][n+]1c(CN2CCCCC2)nc2cccc3c2c1-c1ccccc1-3 -13.1% [at 11.4 µM]
Cc1cc(N2CCOCC2)nc2ccc(Cc3ccc4nc(N5CCOCC5)cc(C)c4c3)cc12 -2.88% [at 11.4 µM]
CC(C)[C@]1(Cl)CC[C@@H]2[C@]3(C)CCC[C@@](C)(C(=O)O)[C@H]3C[C@H](Cl)[C@@]2(Cl)[C@H]1Cl 4.09% [at 11.4 µM]
Cc1ccc(S(=O)(=O)N[C@H](CO)C(=O)O)cc1 1.97% [at 11.4 µM]
NC(=O)NC(=O)[C@H]1CCCC[C@@H]1C(=O)O -4.03% [at 11.4 µM]
CC(=O)O[C@]1(C)N=NC2(CCCCC2)O1 -4.7% [at 11.4 µM]
O=C(O)c1ccccc1NCn1c(=S)sc2ccccc21 -8.67% [at 11.4 µM]
CO[C@@H]1COC(=O)C/C=C\[C@@H](C)COC(=O)[C@H](Cc2ccccc2)NC(=O)C/C=C\[C@H]1C -17% [at 11.4 µM]
NCCSc1nc(-c2ccccc2)c(-c2ccccc2)o1 5.57% [at 11.4 µM]
Cn1cnc([N+](=O)[O-])c1Sc1nc(N)nc2c1ncn2Cc1ccccc1 15.1% [at 11.4 µM]
Cc1ccc(C2=Nc3ccccc3S[C@@H](c3cccc([N+](=O)[O-])c3)C2)cc1 4.11% [at 11.4 µM]
CC(C)=C[C@H]1[C@@H](C(=O)Oc2ccccc2C(C)C)C1(C)C 0.868% [at 11.4 µM]
CO[C@@H]1COC(=O)[C@H](C)NC(=O)C/C=C\[C@@H](C)[C@@H](NS(=O)(=O)c2ccc(C)cc2)COC(=O)C/C=C\[C@@H]1C 5.57% [at 11.4 µM]
N#CC(C#N)=NNc1ccc2cn[nH]c2c1 -16.6% [at 11.4 µM]
O=C(O)c1cccc2cccc(-c3cccc4cccc(C(=O)O)c34)c12 -12.7% [at 11.4 µM]
